Laboratory results: PubChem BioAssay AID1794842 (National Center for Advancing Translational Sciences (NCATS), 2023)
The whole screen tested about 2,800 compounds, of which fewer than 10 were called active. Calls follow the shape of the dose curve; as a rule, active = well fitted curve in the direction sought with a large enough effect; inconclusive = small, poorly fitted or top-dose-only effect, or another doubt; inactive = no such curve, though single readings can be large or run the other way. A selection follows.

target: Metallo-beta-lactamase type 2 (Klebsiella pneumoniae) (UniProt C7C422); test: qHTS to identify inhibitors of the New Delhi Metallo-beta-lactamase (NDM): Meropenem screen against the machine-based learning selections.; also: % of control where 0% means no effect; conditions: Purified NDM-1, meropenem hydrolysis, absorbance 300 nm; series mostly up to 38.4 µM; activity change, negative = inhibition: at the top concentration
Sequence (C7C422 whole entry, looked up): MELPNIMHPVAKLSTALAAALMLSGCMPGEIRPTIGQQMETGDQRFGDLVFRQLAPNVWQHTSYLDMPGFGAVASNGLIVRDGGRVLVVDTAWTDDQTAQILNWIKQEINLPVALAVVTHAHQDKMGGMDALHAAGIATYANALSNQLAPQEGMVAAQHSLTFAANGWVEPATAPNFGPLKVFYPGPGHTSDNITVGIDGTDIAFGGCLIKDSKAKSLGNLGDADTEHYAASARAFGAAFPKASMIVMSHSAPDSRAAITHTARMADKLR
Excerpt: Assay Submitter (PI): James Inglese Ph.D., Patricia Dranchak Ph.D., Mahesh Aitha Ph.D. Assay Development and Screening Technology Laboratory (ADST) National Center for Advancing Translational Sciences (NCATS), Rockville, MD National Institute of Health (NIH), Bethesda, Maryland The metallo-beta-lactamases (MBL) are a main antibiotic resistance mechanism evolved by bacteria. There is an urgent clinical need for MBL inhibitors to mitigate this growing threat. To support a machine-based learning study, qHTS has been used to experimentally test inhibitors identified by prediction tools.
PROTOCOL TABLE (as described by Inglese et al., 2007) SEQUENCE No. (e.g., 1, 2, 3, etc.); […] (e.g., enzyme, Incubation, Reagent, etc.); VALUE; DESCRIPTION Primary Screen 1; NDM-1; 4 uL of 3 nM enzyme [2 nM final] in 50 mM HEPES (pH 7.0), 1 uM […], 0.01% Tween20; Use BioRaptr to dispense into two sets of Aurora black, clear bottom high base 1536-well plates 2; Compounds; 23 nL; Use Pin Tool (Wako) to transfer DMSO control and library compounds in DMSO 3; Incubate; >30 min 4a; Reagent; 2 uL of 50 uM nitrocefin [16.7 uM final] to one set of assay plates 4b; Reagent; 2 uL of 150 uM meropenem [50 uM final] to second set of assay plates 5a; Incubate; 15 min 5b; Incubate; 30 min 6a; Detector; Absorbance at 485 nm (bandwidth = 5 nm, 25 flashes/well) on Tecan Infinity 6b; Detector; Absorbance at 300 nm (bandwidth = 5 nm, 25 flashes/well) on Tecan Infinity NOTES (numbers refer to sequence above) 1; Column 1 of each plate received assay buffer without enzyme and columns 2-48 received enzyme for a final assay concentration of 2 nM. 2; Control plate contained DMSO in columns 1, 2, 3, and 4. 3; Compound interaction with enzyme. 4; Nitrocefin and meropenem substrates were prepared in the same assay buffer as step 1 for a final assay concentration of 16.7 uM and 50 uM, respectively, and added to all wells across respective sets of assay plates. 5; Default reader settings were applied for absorbance read at 485 nm (nitrocefin) or 300 nm (meropenem), bandwidth = 5 nm, 25 flashes/well. References: Inglese J, Shamu CE, Guy RK. 2007. Reporting data from high-throughput screening of small-molecule libraries. Nat Chem Biol. doi:10.1038/nchembio0807-438 Yasgar A, Shinn P, Jadhav A, Auld D, Michael S, Zheng W, Austin CP, Inglese J, Simeonov A. 2008. Compound Management for Quantitative High-Throughput Screening. J Lab Autom 13:79 - 89. doi:10.1016/j.jala.2007.12.004

Activity change, negative = inhibition, inactive:
Cc1cc(-c2ccccc2)nc(CN2CC[C@@](O)(C3CCC3)[C@H](C)C2)n1 1.38%, CCOCCN1C(=O)COC[C@@H]1[C@H](O)c1ccc(NC(=O)Cc2ccccc2)cc1 -0.552% [at 57.5 µM], COCC(=O)N[C@H]1C[C@H]2C(=O)NC[C@@H](CCC(=O)N3CCN(c4ccccn4)CC3)N2C1 5.83%, COc1ccc(OC)c(S(=O)(=O)N2CCCC(Cn3c(C)nc4cccnc43)C2)c1 (centres undefined) 0.467%, O[C@@H]1C[C@@H](c2nc(-c3ccc4c(c3)OCO4)no2)N(Cc2cc3ccccc3o2)C1 3.26% [at 57.5 µM], CC1=C[C@@H](CNC(=O)COCC(=O)O)[C@H](C(C)C)C[C@H]1Cc1nc2ccc(C)cc2[nH]1 41.1% [at 57.5 µM], NCCn1cc(C(=O)NCCS(=O)(=O)N2CCCC2)nn1 -0.385%, C=CCN1CCN(C(=O)[C@@H]2Cc3c[nH]c4cccc(c34)[C@H](CC(C)C)N2)CC1 4.68% [at 57.5 µM], COc1ccc(-c2noc([C@@H]3C[C@H](NCc4ccc(N(C)C)cc4)CN3C)n2)cc1 -5.46% [at 57.5 µM], COc1cc(F)cc(-c2cnc3[nH]cc(CC(=O)NCc4cccnc4)c3c2)c1 1.07% [at 57.5 µM], Oc1cccc(Nc2cnc3ccc(-c4ccc(F)cc4)nn23)c1 11.4% [at 57.5 µM], CCc1ccc(-c2nc(C3CC(=O)N(c4ccc(C)cc4)C3)no2)cc1 (centres undefined) 1.01%, COc1ccc([C@@H](NC(=O)c2ccc3cccc(F)c3n2)C2CC(O)C2)cn1 (some centres undefined) 3%, COc1ccc(Nc2cc3c(cn2)CN(CCc2ccccc2)CCN3)cc1 -0.503% [at 57.5 µM], COc1ccc(-c2noc([C@@H]3Cc4nc[nH]c4CN3C(=O)Nc3ccc(C)cc3)n2)cc1 7.68% [at 57.5 µM], CCOC(=O)N1CCN(C(C(=O)O)c2ccc(OC)nc2OC)CC1 (centres undefined) 29%, O=C(O)CCC(=O)N1Cc2[nH]cnc2C[C@H]1C(=O)NC1CCCCC1 13% [at 57.5 µM], CO[C@H]1[C@H](NC(=O)COc2ccccc2)c2ccccc2C12CCNCC2 1.6%, COc1ccc(-c2cc(N3CCCC(NC(=O)c4cccn4C)C3)n[nH]2)cc1 (centres undefined) -0.774%, CC1=C[C@@H](CNC(=O)c2cncnc2)[C@H](C(C)C)C[C@H]1CC(=O)N(C)Cc1ccccc1 -0.536% [at 57.5 µM], CCOCC(=O)N1CCC(N2CC3CC(C2)[C@H]2CCCC(=O)N2C3)CC1 (some centres undefined) -2.05%, NC(=O)c1cccc(-c2cc3c(cn2)CN(Cc2ccncc2)CCN3)c1 0.513% [at 57.5 µM], Cc1ccc(-c2noc([C@@H]3Cc4nc[nH]c4CN3Cc3ccccc3)n2)cc1 51.9% [at 57.5 µM], Cn1cc(-c2cnc(NC(=O)c3c[nH]c4ccccc34)c3c2CCO3)cn1 6.8% [at 57.5 µM], O=C(NCCc1ccc(Cl)cc1)c1nc(-c2cc(Cl)cc(Cl)c2)c2ccccn12 0.233%, CCCNC(=O)N(C1CCOCC1)C1CCN(C(=O)Nc2c(F)cccc2F)CC1 -4.65%, O=C(Cc1c[nH]c2ncc(-c3ccsc3)cc12)NCc1cccnc1 -0.817% [at 57.5 µM], Cc1ccccc1-c1cnc2n[nH]c(-c3ccccc3)c2n1 2.04% [at 76.7 µM], CC1(COc2cccnc2)COc2ccc(C(=O)Nc3ccc4[nH]ccc4c3)cc2N1 (centres undefined) 16.2% [at 57.5 µM], O=C(NCCc1cnc[nH]1)C1CCN(C2CCCCC2)CC1 0.443%, Cc1ccccc1NC(=O)c1cnc2c(c1)N(Cc1ccccc1)CCC2 4.53% [at 57.5 µM], C=CCCC(CN1CCCOCC1)Oc1ccc(-c2ccccc2)nn1 (centres undefined) -1.94%, COCCc1noc(CN(C)c2cc(C(C)C)nc3ccnn23)n1 -1.68%, CCC(=O)N1CCC(Cc2nc(-c3ccccc3)n[nH]2)CC1 0.766%, Cc1cc(C(=O)N[C@H](C)c2c(-c3ccc(Cl)cc3)noc2C(=O)O)c(C)o1 53.2% [at 57.5 µM], CC(=O)Nc1ccc(CN2CCC(N3CCCCCC3=O)CC2)cc1 0.422%, CC[C@H]1CN(C(=O)C(C)(C)C)CC[C@H]1CC(=O)NCCSC 1.03% [at 57.5 µM], O=c1[nH]c(-c2ccc(F)cc2)nc2c1CCN(S(=O)(=O)c1cccs1)C2 1.01%, O=C(O)c1cncc(N2CCC3(CC2)CNC(C(=O)O)C3)n1 (centres undefined) 42.7%, COc1cccc(CN2CCOC[C@H](Oc3cccnc3)C2)c1 1.48% [at 57.5 µM], O=C(O)[C@H]1C[C@@H](C(=O)NCc2ccccn2)CN(CC2CC2)C1 22.1%, O=C(CN1C(=O)NC(c2ccccc2Cl)C2=C1COC2=O)Nc1ccc(F)c(Cl)c1 (centres undefined) 2.9%, COc1ccc(CN2CCNc3cnc(Nc4ccccc4)cc3C2)cn1 15% [at 57.5 µM], Cc1noc([C@@H](C)NC(=O)Nc2cccnc2)c1C(=O)O 49.7% [at 57.5 µM], O=C(CCn1nnc(-c2ccccc2)n1)N1CCCC2(CCNCC2)CC1 -4.15%, CC(C)CCNC1(Cc2cc(CN3CCOCC3)on2)COC1 8.33% [at 57.5 µM], Cc1noc([C@@H]2CNC[C@H]2CO)n1 4.3%, O=C(NCc1cccnc1)[C@@H]1C[C@@H](c2ccc(F)cc2)N(Cc2ccccc2)C1 -0.331% [at 57.5 µM], CC1=C[C@@H](CC#N)[C@H](C(C)C)C[C@H]1CC(=O)NC1CC1 -1.03% [at 76.7 µM], c1cncc(Nc2cc3c(cn2)CN(Cc2ccc4[nH]ccc4c2)CCN3)c1 1.18% [at 57.5 µM], COc1ccc(-c2cc(-c3cccc(C(N)=O)c3)cn3cncc23)cc1 29.1% [at 57.5 µM], NC(=O)Cc1c[nH]c2ncc(-c3ccc(F)cc3)cc12 12.5% [at 76.7 µM], O=c1c2nc(NCc3ccccc3)ccc2ncn1Cc1ccccn1 18.9% [at 57.5 µM], CCCS(=O)(=O)N1CCC(Oc2nccnc2N2CCOCC2)C1 (centres undefined) 5.44%
